Pf growth 48h: inhibits P. falciparum growth in the first generation, 48 h; P. falciparum luciferase growth in erythrocytes, 48 h; Potency, µM (titrated, usually from 28.7 µM), most hits filed as inhibitors; 310,000 tested, 5.9% active
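Compounds are pin-transferred into medium, infected erythrocytes (2% hematocrit, 0.1% parasitemia final) are added, and plates sit one parasite generation at 37 C in 5% CO2. Detection reagent is then added and luminescence measured.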
AmpC detergent: inhibitors of E. coli AmpC beta-lactamase with detergent; P00811; AmpC hydrolysis of nitrocefin, absorbance 480 nm, 0.01% Triton; Potency, µM (highest dose often 114 µM), usual class: inhibitors; 370,000 tested, 0.041% active; note: nearly all actives have a fitted effect of over 25% in size
Target sequence (P00811 whole entry, looked up): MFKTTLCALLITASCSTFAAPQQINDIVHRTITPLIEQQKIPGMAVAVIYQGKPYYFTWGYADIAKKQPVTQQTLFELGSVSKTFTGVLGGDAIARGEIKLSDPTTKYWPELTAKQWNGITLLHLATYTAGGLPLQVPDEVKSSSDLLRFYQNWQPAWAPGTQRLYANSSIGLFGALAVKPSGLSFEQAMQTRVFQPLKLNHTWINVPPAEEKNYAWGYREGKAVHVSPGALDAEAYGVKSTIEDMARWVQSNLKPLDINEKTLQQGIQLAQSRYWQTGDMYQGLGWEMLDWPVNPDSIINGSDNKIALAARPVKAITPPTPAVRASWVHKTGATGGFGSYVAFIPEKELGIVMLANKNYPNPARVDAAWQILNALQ
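20 mM phosphate pH 7.0 + 0.01% (detergent screen) or 0.0001% Triton X-100; 5.3 nM AmpC reagent; cpd preinc 15 min RT; nitrocefin (800 uM stock) to start; A480 q20 s × 4 min; Activity was normalised to no-enzyme and no-compound control wells.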
AmpC no deterg: AmpC beta-lactamase inhibition without detergent. AID 485341. 330,000 tested, 0.52% active. Potency, µM (highest dose often 57.1 µM), actives largely listed as inhibitors. P00811. AmpC nitrocefin hydrolysis, absorbance 480 nm, 0.0001% Triton; note: nearly all actives have a fitted effect of over 20% in size
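20 mM phosphate pH 7.0 + 0.01% (detergent screen) or 0.0001% Triton X-100; 5.3 nM AmpC reagent; cpd preinc 15 min RT; nitrocefin (800 uM stock) to start; A480 q20 s × 4 min; Activity was normalised to no-enzyme and no-compound control wells.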
SARS PLP yeast: inhibitors of SARS-CoV papain-like protease in yeast; S. cerevisiae expressing SARS-CoV PLpro, growth rescue; Potency, µM (top dose mostly 32.9 µM), actives largely listed as activators; 330,000 tested, 0.19% active; calls by dose curve; note: nearly all actives have a fitted effect of over 55% in size
Sm TGR inh: inhibitors of Schistosoma mansoni thioredoxin glutathione reductase | purified TGR, DTNB reduction, TNB absorbance 405 nm | 360,000 tested, 3% active | Potency, µM (series often up to 114 µM), usual class: inhibitors | Q962Y6; note: nearly all actives have a fitted effect of over 60% in size
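First, TGR (20 nM dispensed) and NADPH were mixed with compound. Second, a 15 min room-temperature incubation followed. Third, further NADPH and then DTNB were added to start the reaction. Finally, TNB absorbance was monitored kinetically.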
Pf growth 96h: P. falciparum growth inhibition at 96 hours; Potency, µM (titrated, usually from 28.7 µM), usual class: inhibitors; P. falciparum luciferase reporter growth, 96 h; 320,000 tested, 6.9% active
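Readout is luminescence from an integrated firefly luciferase in P. falciparum. Red cells, 2% hematocrit and 0.05% parasitemia final, were cultured with compound through two parasite generations (96 hours) at 37 C, 5% CO2.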
Hits are given with their value; - = inactive; ? = inconclusive; . = no result shown. In the library only some 12% were active in any assay of this set; here they are far more common. Unless noted, calls come from the whole dose curve; as a rule, active = well fitted curve in the direction sought with a large enough effect; inconclusive = small, poorly fitted or top-dose-only effect, or another doubt; inactive = no such curve, though single readings can be large; an effect the other way counts as inactive or inconclusive.

SMILES	Pf growth 48h	AmpC detergent	AmpC no deterg	SARS PLP yeast	Sm TGR inh	Pf growth 96h
O=C1c2ccccc2C(=O)N1CC1c2ccccc2CCN1C(=O)C1CCCCC1 (stereo not given)	.	-	-	-	-	12µM
Cc1oc(-c2ccc(Cl)cc2)nc1CSCC(=O)NC1CCN(Cc2ccccc2)CC1	-	-	-	?	-	14.7µM
CC(=O)N1N=C(c2ccco2)CC1c1cccs1 (stereo not given)	-	-	-	-	44.7µM	-
CC(=O)Nc1ccc(C(=O)Nc2ccc(S(=O)(=O)NCC3CCCO3)cc2)cc1 (stereo not given)	13µM	-	-	-	-	-
CC(C)(C)c1ccc(C(=O)NC(=S)Nc2sc3c(c2C#N)CCC3)cc1	-	-	-	-	-	-
O=C1C=C(c2ccccc2)C[C@H](c2cccs2)[C@H]1n1nnc([N+](=O)[O-])n1	1.9µM	-	-	-	-	8.3µM
CCN(CC)S(=O)(=O)c1ccc(N2CCOCC2)c(NS(=O)(=O)c2cc(C(C)(C)C)ccc2C)c1	0.0828µM	-	-	-	-	?
CCOc1ccc(CC2c3cc(OCC)c(OCC)cc3CCN2C(=O)c2cc(OC)c(OC)c(OC)c2)cc1OCC (stereo not given)	1.5µM	-	-	-	-	1.3µM
CC(C)c1ccc(NC(=O)c2cc3sc(Cl)cc3n2C)cc1	.	-	.	.	-	.
CC(C)(C)c1ccc(NC(=O)c2ccc(=O)[nH]n2)cc1	-	-	-	-	-	-
COc1cc2c(cc1OC)C(COc1ccccc1OC)N(C(=O)C(C)C)CC2 (stereo not given)	?	-	-	-	-	10µM
Cc1nn(-c2c(Cl)cc(Cl)cc2Cl)c(=O)c2ccccc12	.	-	-	-	-	13µM
CCCCN(C(=O)c1ccc(NC(=O)C(C)C)cc1)c1ccccc1	?	-	-	-	.	?
CCOC(=O)C1=C(C)NC(=O)NC1C (stereo not given)	-	-	-	-	-	-
COc1cc(C(=O)NCc2ccc(S(N)(=O)=O)cc2)ccc1OCC(=O)Nc1cccc(C(F)(F)F)c1	-	-	-	-	-	-
CCOc1ccc(-n2nc(C(=O)NCCOC)c3ccccc3c2=O)cc1	-	-	-	-	-	?
c1ccc(N/N=C(\Cc2ncc[nH]2)c2ccccc2)cc1	?	-	-	-	-	9.3µM
COC(=O)c1cc(C#N)c(NCc2ccccc2)nc1C	-	-	-	-	-	.
Cc1occc1-c1nnc(SCc2cc(=O)n3cc(Br)ccc3n2)n1C	-	-	-	-	44.7µM	?
O=c1[nH]c2cc3c(cc2cc1C(c1nnnn1CC1CCCO1)N1CCCCCC1)OCCO3 (stereo not given)	-	-	-	-	32µM	.
Cc1ccccc1N1CCN(C2CCCN(C(=O)c3csc(C(C)C)n3)C2)CC1 (stereo not given)	-	?	-	-	-	?
O=C(c1cccs1)N1CCN(S(=O)(=O)c2ccc(F)cc2)CC1	-	-	-	-	.	0.47µM
CCN(CC)CCC(c1ccc(N(C)C)cc1)c1c(O)cc(OC)cc1OC (stereo not given)	1.2µM	-	-	-	-	1.5µM
CN1/C(=C/C(=O)c2cccs2)Sc2ccccc21	.	?	-	-	-	-
O=C(NC(Cc1ccccc1)C(=O)O)/C(=C/c1ccccc1)NC(=O)c1ccco1 (stereo not given)	-	-	-	-	-	5.2µM
SMILES	Pf growth 48h	AmpC detergent	AmpC no deterg	SARS PLP yeast	Sm TGR inh	Pf growth 96h
Cc1ccc(CN2CCC(Oc3ccc(C(=O)NCc4ccccn4)cc3)CC2)o1	-	-	-	-	-	-
CNC(=S)NNC(=O)c1cc(C(C)(C)C)nn1Cc1ccc(F)cc1	?	-	-	-	-	?
N#CC1=C(N)Oc2cc(O)c(Cl)cc2C1c1cccnc1 (stereo not given)	?	-	-	-	32µM	-
COc1cc(NC(=O)Cn2nnc(-c3ccccc3N)n2)cc(OC)c1	-	-	20µM	-	-	-
NS(=O)(=O)c1ccc(CCNCc2cc(Br)ccc2OCc2ccccc2)cc1	13.1µM	-	-	-	-	-
CSCC(C)N1CCC(n2nccc2NC(=O)CCCc2ccccc2)CC1 (stereo not given)	-	-	-	-	-	?
COc1ccc(/C=N/NC(=O)c2ccccc2OCc2ccccc2)c(OC)c1	?	-	-	-	-	-
CCN(CC)C(=O)CSc1nnc(SC(C)C(=O)NC2CC2)s1 (stereo not given)	.	.	-	-	.	.
O=c1c2c(nc3c(-c4ccccc4)c[nH]n13)CCC2	-	-	-	-	-	-
COc1cc2c(cc1OC)C(c1cc3cc4c(cc3[nH]c1=O)OCO4)N(C(=O)C1CC1)CC2 (stereo not given)	13µM	-	-	-	-	-
O=C1CC(N2CCN(S(=O)(=O)c3ccccc3)CC2)C(=O)N1c1ccccc1 (stereo not given)	-	-	-	-	50.1µM	-
CCCNC(=O)Cn1sc2nc(C)cc(C)c2c1=O	-	79µM	?	-	?	-
Cc1ccc(Cn2c(C(=O)O)c(CNCc3ccc(OC(C)C)cc3)c3ccc(C)cc32)cc1	.	-	.	.	-	.
Cc1ccc(-c2cc(C(=O)NC3=NCCS3)c3ccccc3n2)cc1C	?	-	-	-	-	2.1µM
CCCCCC(=O)N1CCN(S(=O)(=O)c2ccc3c(c2)OCCO3)CC1	-	-	-	-	-	?
C#CCOCCOCCOCCNc1nc(N2CCN(C(=O)C([C@@H](C)CC)n3cc(C(N)Cc4ccc(O)cc4)nn3)CC2)nc(N2CCN(C(=O)[C@H](CCC(=O)O)n3cc(C(N)[C@H](C)CC)nn3)CC2)n1 (stereo not given in full)	-	-	-	-	-	?
Cc1c(NC(=O)CN2CCN(C(c3ccccc3)c3ccccc3)CC2)c(=O)n(-c2ccccc2)n1C	10µM	?	-	-	-	-
O=C(CCc1ccc(S(=O)(=O)N2CCOCC2)cc1)N/N=C/c1ccc(O)c(O)c1O	-	-	-	?	-	-
O=C(O)Cn1cc(CN2CCOCC2)c2ccccc21	-	-	-	-	-	-
Cc1cccc(C(=O)OCC(=O)N(C)CC(=O)Nc2ccc(Cl)c(C(F)(F)F)c2)c1	?	-	-	-	-	?
O=C(Cc1ccc(S(=O)(=O)N2CCOCC2)s1)N1CCN(S(=O)(=O)c2cccc(Cl)c2)CC1	12µM	-	-	-	-	?
CC(=O)c1c(C)[nH]c(C(=O)CSc2nnc(-c3cccs3)n2Cc2ccccc2)c1C	9.28µM	-	-	-	-	.
CCOC(=O)C1=C(C)N=c2s/c(=C\c3cccc(OCC(=O)O)c3)c(=O)n2C1c1ccccc1OC (stereo not given)	?	-	-	-	-	?
CCOC(=O)c1ccc(NC2=CC(c3ccc(O)c(OCC)c3)N(c3ccc(C(=O)OCC)cc3)C2=O)cc1 (stereo not given)	.	-	.	.	-	.
COc1ccc(-c2c(C)c3ccc(O)c(CN4CCC(C)CC4)c3oc2=O)cc1OC	.	-	.	.	-	.

Assay outcomes deposited in PubChem by National Center for Advancing Translational Sciences (NCATS).
